In the library only some 9.4% were active in any assay of this set; here they are far more common.
HPGD inh: blocks human HPGD enzyme activity; Potency, µM, inactives show at the highest dose activity change, negative = inhibition, most hits filed as inhibitors; purified HPGD, NADH fluorescence kinetic, PGE2 substrate; 150,000 compounds, 4.3% hits; AID 894; active = well fitted inhibition curve with a large enough effect, not every such curve was filed as active; inconclusive = small, poorly fitted or top-dose-only effect, or another doubt; inactive = no such curve, though single readings can be large or run the other way; also: potency is read from the fitted curve at half-maximal effect; % is scaled to controls: 0 for no effect and ±100 for the full control effect
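NADH formation kinetics: reaction with 30 uM PGE2 and 1 mM NAD+ (final), 20 nM enzyme, Tris-HCl pH 8 with Tween 20, after 15 min compound preincubation at room temperature. Fluorescence change, last versus first of five reads.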
ALDH1A1 block: inhibitors of human aldehyde dehydrogenase 1A1; P00352; Purified ALDH1A1, NADH fluorescence, propionaldehyde substrate; Potency, µM (series often up to 75.3 µM), for the others: at the highest dose activity, negative = inhibition, most hits filed as inhibitors; 220,000 compounds, 7.3% hits; AID 1030; active = well fitted inhibition curve with a large enough effect, not every such curve was filed as active; inconclusive = small, poorly fitted or top-dose-only effect, or another doubt; inactive = no such curve, though single readings can be large or run the other way;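 also: potency is read from the fitted curve at half-maximal effect; plate controls were no enzyme wells and a reference inhibitor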
Target sequence (P00352 whole entry, looked up): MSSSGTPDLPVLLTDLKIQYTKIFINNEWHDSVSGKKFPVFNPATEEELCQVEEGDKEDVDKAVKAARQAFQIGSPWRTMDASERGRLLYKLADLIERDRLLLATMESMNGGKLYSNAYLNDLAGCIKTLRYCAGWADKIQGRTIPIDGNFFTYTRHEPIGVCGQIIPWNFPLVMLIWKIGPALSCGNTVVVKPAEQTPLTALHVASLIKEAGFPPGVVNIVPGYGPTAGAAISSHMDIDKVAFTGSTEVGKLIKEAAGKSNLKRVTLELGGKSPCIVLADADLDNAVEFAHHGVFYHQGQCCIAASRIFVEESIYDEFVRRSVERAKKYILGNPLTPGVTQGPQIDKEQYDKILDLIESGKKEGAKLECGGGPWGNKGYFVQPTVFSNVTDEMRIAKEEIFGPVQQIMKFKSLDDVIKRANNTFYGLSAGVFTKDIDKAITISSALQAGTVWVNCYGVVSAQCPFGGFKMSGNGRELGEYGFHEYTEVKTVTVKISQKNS
IMPase Li cell: IMPase inhibition in cells with lithium potentiation; CHO-M1 cells, IP1 TR-FRET (IP-One), carbachol + lithium; Potency, µM (series often up to 59.4 µM), for the others: top-dose activity, negative = IMPase inhibition, actives largely listed as inhibitors; 210,000 compounds, 0.35% hits; AID 1457;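 also: IP1 builds up when IMPase is blocked and the TR-FRET signal falls; potency is read from the fitted curve at half-maximal effect; plate controls were basal vehicle for no effect and high inhibitor control for full effect; nearly all actives have a fitted effect of over 50% in size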
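CHO-M1, 2000 cells/well, 16–30 h culture; cpd + low Li+, 30 min 37C; lysis with d2-IP1/Eu-anti-IP1 Ab, 10 min RT; TR-FRET 665/620 ratio and 620 channel; AC50 via Hill.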
HTT cytoprotect: cytoprotection in Huntington HTT-Q103 PC12 cell model; PC12 HTT-Q103 induced, cytoprotection, ATP luminescence, 40 h; Potency, µM (highest dose often 56.4 µM), for inactives: cytoprotection (ATP increase), hits mostly activators; 230,000 compounds, 0.14% hits; also: potency is read from the fitted curve at half-maximal effect; % of control where 0% means no effect; nearly all actives have a fitted effect of over 45% in size
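ATP quantification (ATPlite) reports survival of PC12 cells in which tebufenozide, 100 nM final, switches on Htt exon 1 with 103 glutamines linked to GFP; compounds are titrated.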
IMPase cell inh: membrane-permeable compound that blocks inositol monophosphatase | 120,000 tested, under 10 active | inhibition (IP1 accumulation), % at 46.1 µM | CHO-M1 cells, IP1 accumulation, HTRF TR-FRET ratio; active = well fitted curve in the direction sought with a large enough effect in the signal ratio, not every such curve was filed as active; inconclusive = small, poorly fitted or top-dose-only effect, or a change in a side signal; inactive = no such curve, though single readings can be large or run the other way; the % refers to the signal ratio;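 also: cells stimulated with carbachol in lithium chloride buffer; plate controls were DMSO basal wells for no effect and reference inhibitor wells for full effect; higher means more IMPase inhibition seen as more IP1 and lower FRET ratio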
Target sequence (P97697 whole entry, looked up): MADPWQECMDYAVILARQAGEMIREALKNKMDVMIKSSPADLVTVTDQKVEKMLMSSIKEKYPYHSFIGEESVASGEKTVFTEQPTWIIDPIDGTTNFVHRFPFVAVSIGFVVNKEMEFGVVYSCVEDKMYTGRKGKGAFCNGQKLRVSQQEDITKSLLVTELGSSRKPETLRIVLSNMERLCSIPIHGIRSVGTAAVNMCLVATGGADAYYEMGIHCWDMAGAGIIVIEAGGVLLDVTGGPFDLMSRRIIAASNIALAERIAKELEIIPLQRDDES
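The IP-One HTRF competitive assay in carbachol-stimulated CHO-M1 cells quantifies cellular IP1. Compounds spanned up to 46 uM final, and activity is expressed as AC50 from concentration-response fits of the ratio and donor data.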
HTT aggregate: reduces HttQ103-GFP aggregates in PC12 cells; AID 1688; Potency, µM (series often up to 46.1 µM), inactives show top-dose activity change, negative = inhibition, actives largely listed as inhibitors; 220,000 compounds, 1.1% hits; PC12 HttQ103-GFP aggregates, Acumen cytometry, 40 h; also: potency is read from the fitted curve at half-maximal effect; % is scaled to controls: 0 for no effect and ±100 for the full control effect; nearly all actives have a fitted effect of over 60% in size
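Compounds (qHTS titration) were added to PC12 cells expressing an ecdysone-driven HTT exon 1 Q103–GFP fusion after induction with 100 nM tebufenozide. Aggregate formation was measured as GFP objects in cell lysates.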
Numbers without * were called inactive; ? = inconclusive; nt = no result shown; [ ] = dose if it differs, or a comment. Unless noted, calls follow the shape of the dose curve; as a rule, active = well fitted curve in the direction sought with a large enough effect; inconclusive = small, poorly fitted or top-dose-only effect, or another doubt; inactive = no such curve, though single readings can be large; an effect the other way counts as inactive or inconclusive.

SMILES	HPGD inh	ALDH1A1 block	IMPase Li cell	HTT cytoprotect	IMPase cell inh	HTT aggregate
O=[N+]([O-])c1cc(Br)c(O)c(C=Nc2ccc(N3CCOCC3)cc2)c1	nt	2%	-13%	nt	nt	4%
COCCOC(=O)C1=C(C)NC(=O)NC1c1ccc(-c2cc(Cl)ccc2Cl)o1 (stereo not drawn)	nt	3.2µM*	1%	-10%[10 µM]	nt	-1%[9.22 µM]
CCOc1ccc(S(=O)(=O)Nc2ccc(C(=O)NN)cc2)cc1	nt	nt	nt	28%[10 µM]	nt	17%[9.22 µM]
O=C(CSc1ccc2nnc(-c3ccc(F)cc3)n2n1)NCC1CCCO1 (stereo not drawn)	?	?	25µM*	-14%	9	4%
COC(=O)c1ccc(SCC(=O)NC2CCCCC2)c([N+](=O)[O-])c1	-16%	?	11µM*	3%[10 µM]	?	-5%
Cc1cccc(OCC(=O)Nc2ccc(Cl)c(-c3nc4ncccc4o3)c2)c1C	nt	nt	nt	nt	-8	nt
CCOc1ccc(S(=O)(=O)N(CC(=O)Nc2ccc3c(c2)OCO3)c2ccccc2)cc1	nt	nt	nt	nt	16	nt
C#CCCCO/N=C1/C[C@@H](O)[C@@H](O)[C@@H]2[C@@H]3C(=O)N(CC)C(=O)[C@H]3CC[C@H]12	nt	2%[13.5 µM]	nt	1%[10 µM]	nt	nt
Cc1ccc(NC(=O)C2CC(=O)N(c3ccc(OC(C)C)cc3)C2)cc1 (stereo not drawn)	nt	nt	nt	nt	-5	nt
CN(C)c1ccc(/C=N/Nc2ccc(-n3ccnc3)nn2)cc1	-9%	7.9µM*	28%[38.3 µM]	-29%	15	17%
CN(C)c1ccc(N=Cc2ccco2)cc1	-29%	5µM*	174%[38.3 µM]	-19%	71	1%[9.22 µM]
CC(=O)Oc1cccc(N2C(=O)C3CC=CCC3C2=O)c1 (stereo not drawn)	-3%	4%	21%[38.3 µM]	5%	2	10%
CC(C)C[C@@H](CC(=O)N[C@H](CC(=O)N[C@@H]1CCNC[C@H]1C(=O)N[C@H](CC(=O)N[C@@H](CCC(=O)O)CC(=O)O)Cc1c[nH]c2ccccc12)C(C)C)NC(=O)[C@@H]1CNCC[C@H]1N	0%	?	14%	-17%[1.9 µM]	nt	nt
Cc1ccc(S(=O)(=O)Oc2ccc(/C=C(/NC(=O)c3ccccc3)C(=O)NCC(=O)O)cc2)cc1	nt	5µM*	7%	0%[10 µM]	nt	-9%[9.22 µM]
CCOC(=O)N1CCN(CC(=O)c2ccc3c(c2)CCN3C(C)=O)CC1	-3%	25µM*	2%[38.3 µM]	-13%	2	0%
Oc1c(Cl)ccc(Cl)c1Cl	-9%	-5%	-26%	12%	nt	nt
O=C(O)CSc1ncnc2c1oc1ccccc12	nt	6%	nt	-13%	-28	-9%
COc1ccc(CNc2nc(-c3cccc(C#N)c3)nc3ccccc23)c(OC)c1	nt	?	12%	-11%	nt	nt
CCOC(=O)N1CCN(C(=O)CN(c2cc(Cl)ccc2OC)S(=O)(=O)c2ccccc2)CC1	-5%	25µM*	11%[38.3 µM]	-11%	11	8%
CCCCC/C=C\C\C=C/C=C/C=C/[C@@H](SC[C@H](N)C(=O)NCC(=O)O)[C@@H](O)CCCC(=O)O	nt	-1%	-11%	6%	nt	nt
CCC(C)NC(=O)CNC(=S)N(Cc1ccccc1F)C1CCCCC1 (stereo not drawn)	nt	10µM*	4%	-40%	nt	11%
COc1cc(/C=N/NC(=O)c2cccc(NC(=O)c3ccccc3Cl)c2)ccc1O	nt	13µM*	-1%	-24%[1.9 µM]	nt	-24%
Cc1cccc(C)c1NS(=O)(=O)c1ccc(NS(=O)(=O)c2ccc3c(c2)OCCO3)cc1	nt	nt	nt	nt	-1	nt
Cc1ccc(C=Nc2cccnc2N)cc1	-16%	?	10%	-6%[10 µM]	nt	29%
Cc1noc(C)c1C(=O)N1CCC2(CC1)CN(c1ncccn1)C2	?	?	2%	-9%	nt	nt
SMILES	HPGD inh	ALDH1A1 block	IMPase Li cell	HTT cytoprotect	IMPase cell inh	HTT aggregate
CCOC(=O)c1ccc(NC(=O)CSc2nnc(CNc3ccc(OC)cc3)n2C)cc1	-16%	13µM*	18%[38.3 µM]	-3%	9	4%
Oc1c(Cl)cc(Cl)cc1/C=N/c1nccs1	-23%	14µM*	11%[38.3 µM]	-6%	-8	-2%
Cc1ccc(/C=C(\C#N)C(=O)NCC2CCCO2)o1 (stereo not drawn)	-16%	-20%	6%	-8%[10 µM]	6	0%
Cc1ccc(SCCNC(=O)CN(c2cccc(C)c2C)S(C)(=O)=O)cc1	nt	nt	nt	nt	-2	nt
C=CCNC(=O)c1ccccc1CCc1ccccc1	nt	-3%	0%	-44%	nt	0%
COc1ccc(S(=O)(=O)N(CC(=O)NC2CC2)C2CCCCC2)cc1Cl	-6%	8.9µM*	35%[38.3 µM]	1%	22	18%
CCOC(=O)c1ccoc1CSCc1ccc(C(=O)OC)o1	-18%	25µM*	28%[38.3 µM]	-8%	19	6%
Cc1ccc(NC(=O)Cn2c(O)c(N=NS(=O)(=O)c3ccc(C)cc3)c3ccccc32)cc1	-6%	0.35µM*	5%	-11%[10 µM]	nt	12%
O=C1c2c(O)cc(O)cc2O[C@@H](c2ccc(O)c(O)c2)[C@H]1O	nt	nt	nt	-8%[1.9 µM]	16	nt
COc1ccc(/C=C2\CN(Cc3ccccc3)C/C(=C\c3ccc(OC)cc3)C2=O)cc1	-14%	16µM*	7%	38%[10 µM]	nt	-4%
CC1CCN(CC(=O)c2cccs2)CC1	nt	?	6%	-14%	nt	15%
Cc1ccc(-c2c(C#N)c(N)n3c(nc4ccccc43)c2C#N)cc1	?	19µM*	-23%	-7%[10 µM]	0	10µM*
COc1cc(O)c2c(c1)C(=O)c1cc(C)cc(O)c1C2=O	?	?	-6%	nt	nt	nt
FC(F)(F)c1ccccc1-c1cncnc1NCCN1CCOCC1	nt	15%	5%	-44%	nt	nt
NC(=O)N/N=C1\CC[C@H](O)C[C@@H]1CC(=O)O	-3%	17%[13.5 µM]	-2%	-4%[10 µM]	nt	nt
COc1ccc(C(=O)O)cc1Nc1cc(C)nc2ncnn12	25µM*	-4%	0%[38.3 µM]	3%	5	-8%
CCCn1c(=O)c(C(=O)NNS(=O)(=O)c2ccc(Cl)cc2)c(O)c2ccccc21	-20%	32µM*	1%	-7%[10 µM]	nt	14µM*
CC1(c2ccccc2)NC(=O)N(CCOc2ccccc2)C1=O (stereo not drawn)	1%	22µM*	2%[38.3 µM]	-10%	5	6%
COc1ccc(C2C(C(=O)N3CCN(c4ccccc4F)CC3)c3ccccc3C(=O)N2C)cc1 (stereo not drawn)	-7%	0.89µM*	25%[38.3 µM]	-5%	1	6%
CC(=O)c1cccc(NC(=O)c2nc3ccccc3n(C)c2=O)c1	nt	nt	nt	nt	6	nt

Source: PubChem BioAssay (National Center for Advancing Translational Sciences (NCATS))
